Screens: PubChem, National Center for Advancing Translational Sciences (NCATS)
The list is not random: actives were taken first. Their share in the collection is about 8.7%.
BAZ2B inh: BAZ2B (human) inhibition | Potency, µM (titrated, usually from 114 µM), for the others: top-dose activity change, negative = inhibition, hits mostly inhibitors | 360,000 compounds, 4.4% hits | AID 504333 | AlphaScreen BAZ2B-H3K14Ac peptide displacement; note: % is set by controls: 0 for no effect and ±100 for the full control effect; nearly all actives have a fitted effect of over 60% in size
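BAZ2B (50 nM) with biotin-H3(5-23)K14Ac peptide (50 nM) in PBS pH 7.4, 0.01% Tween-20, preformed 30 min, then compound 30 min at room temperature; top concentration 110uM. AlphaScreen streptavidin donor/nickel chelate acceptor beads (10 ug/mL final), 20 min dark, signal read.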
ALOX12 inh: blocks human arachidonate 12S-lipoxygenase; P18054; Potency, µM (top dose mostly 108 µM), inactives show at the top dose activity change, negative = inhibition, hits mostly inhibitors; AID 1671190; 580,000 compounds, 1.1% hits; purified 12hLO, xylenol orange hydroperoxide absorbance; note: % is set by controls: 0 for no effect and ±100 for the full control effect
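Purified human 12hLO (150 nM final) in 25 mM Hepes, 0.01% Triton X-100, pH 7.0 was preincubated 15 min at room temperature with compound. Then 40 uM arachidonic acid was added, 30 min. Hydroperoxide was read by Fe-XO absorbance ratio 573/405 nm.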
G9a block: blocks human histone lysine methyltransferase G9a. AID 504332. Potency, µM (doses to about 102 µM), for inactives: at the highest dose activity, negative = inhibition, usual class: inhibitors. Q96KQ7. 350,000 compounds, 8.8% hits. G9a H3K9 monomethylation, AlphaScreen, 2 h; note: % is set by controls: 0 for no effect and ±100 for the full control effect; nearly all actives have a fitted effect of over 75% in size
Target sequence (Q96KQ7 913-1193 limits assumed): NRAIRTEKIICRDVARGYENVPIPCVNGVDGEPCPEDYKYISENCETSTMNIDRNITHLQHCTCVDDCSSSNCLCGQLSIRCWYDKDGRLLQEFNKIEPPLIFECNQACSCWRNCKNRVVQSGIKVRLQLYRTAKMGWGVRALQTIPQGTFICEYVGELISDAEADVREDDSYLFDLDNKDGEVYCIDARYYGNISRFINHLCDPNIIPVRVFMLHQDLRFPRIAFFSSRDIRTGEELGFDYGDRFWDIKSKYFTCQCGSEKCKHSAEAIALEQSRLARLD
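Readings reflect AlphaScreen signal from monomethyl-H3K9 antibody detection. HMT at 20 nM; substrate b-H3K9 500 nM; cofactor SAM 20 uM; 2 h RT reaction; compounds tested as titrations in qHTS with 15 min preincubation.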
JMJD2A Tudor: JMJD2A Tudor domain (human) inhibition | O75164 | 390,000 compounds, 4.4% hits | AlphaScreen JMJD2A-Tudor / H3K4me3 peptide binding | Potency, µM (titrated, usually from 114 µM), inactives show at the highest dose activity change, negative = inhibition, hits mostly inhibitors; note: % is set by controls: 0 for no effect and ±100 for the full control effect; nearly all actives have a fitted effect of over 50% in size
HP1b chromo inh: inhibitors of HP1-beta chromodomain binding to methylated histone tails; AlphaScreen HP1-beta / biotin-H3K9me3 peptide binding; Potency, µM (series often up to 114 µM), inactives show at the highest dose activity change, negative = inhibition, actives largely listed as inhibitors; 390,000 compounds, 0.56% hits; AID 540317; note: nearly all actives have a fitted effect of over 70% in size
Target sequence (P83916 whole entry, looked up): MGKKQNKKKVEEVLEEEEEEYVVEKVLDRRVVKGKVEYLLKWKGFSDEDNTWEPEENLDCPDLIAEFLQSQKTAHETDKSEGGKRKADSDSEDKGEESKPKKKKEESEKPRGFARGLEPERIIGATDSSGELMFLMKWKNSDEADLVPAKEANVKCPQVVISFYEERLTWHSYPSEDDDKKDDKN
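Compound inhibition of the preformed complex between 50 nM HP1-beta and 50 nM biotinylated H3K9me3 peptide was read by AlphaScreen. Buffer was PBS pH 7.4 with 0.01% Tween-20. Incubations ran 30 min at room temperature, with 10 ug/mL donor/acceptor beads.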
Sfp PPTase inh: Sfp phosphopantetheinyl transferase inhibition | AID 1490 | Biochemical Sfp PPTase activity, qHTS | 310,000 compounds, 3.5% hits | Q9F4F7 | Potency, µM, without a hit: largest response in the series, negative = inhibition, most hits filed as inhibitors;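 note: the enzyme is Sfp with the accession as filed and its product quenches rhodamine fluorescence; 0% = enzyme reaction without inhibitor and -100% = no enzyme wells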
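Buffer: 50 mM Hepes-Na pH 7.6, 10 mM MgCl2, 0.01% Nonidet P-40, 0.01% BSA. Enzyme 15 nM, pre-exposed to compound 15 min; substrates then added and fluorescence change tracked over 30 min.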
* = called active by the depositor; ? = inconclusive; / = not tested or not shown; [ ] = dose if it differs, or a comment. Calls come from the whole dose curve; as a rule, active = well fitted curve in the direction sought with a large enough effect; inconclusive = small, poorly fitted or top-dose-only effect, or another doubt; inactive = no such curve, though single readings can be large; an effect the other way counts as inactive or inconclusive. Potency is the fitted concentration of half-maximal effect.

SMILES	BAZ2B inh	ALOX12 inh	G9a block	JMJD2A Tudor	HP1b chromo inh	Sfp PPTase inh
COCCNC(=S)NN(c1ccccc1)c1ccccc1	-37%	-19%	28µM*	-27%	-13%	?
Cc1nn(Cc2ccccc2)c2ncccc12	33%	45µM*	/	1%	34%	14%
O=C(CN1CCOCC1)N/N=C/c1c(O)ccc2ccccc12	45µM*	0%	-13%	-12%	52%	8%
CC(=O)Oc1ccc2occ(/C=N/c3cc(=O)[nH]c(=S)[nH]3)c(=O)c2c1	-29%	?	11µM*	-21%[11.4 µM]	-18%	-28%
COc1ccccc1NC(=O)c1nc[nH]c1C(=O)Nc1ccccc1OC	?	-10%	11µM*	-11%	?	56µM*
COCCNC(=O)c1ccc2c(c1)N(C)C(CC(=O)Nc1ccc(N)nc1)CO2 (stereo unspecified)	/	23%	/	/	/	/
CN(C)c1ccc(C(CNC(=O)c2ccc(C(C)(C)C)cc2)N2CCOCC2)cc1 (stereo unspecified)	35µM*	?	11µM*	?	-10%	/
CCc1nc(-c2ccccc2)c2ccccn12	/	1%	16µM*	2%	35%	28µM*
COc1ccc(C2Cn3nnc(C(=O)N4CCN(C(=O)c5ccc(C)cc5)CC4)c3CO2)cc1 (stereo unspecified)	/	-11%	/	/	/	/
COc1ccc(Cl)cc1NC(=O)N1CCSc2ccccc21	/	33%	/	/	/	/
O=C(O)c1ccccc1C(=O)Nc1n[nH]c(=S)s1	32µM*	?	1.4µM*	13µM*	28µM*	10µM*
O=C(C1CCOC1)N1CC(Oc2ccc(-c3nc(-c4ccccc4)no3)cc2)C1 (stereo unspecified)	/	22%	/	/	/	/
CN1CCCN(C2C3CC4CC(C3)CC2C4)CC1 (stereo unspecified)	?	?	10µM*	1µM*	?	79µM*
COc1cccc(/C=N/NC(=O)C[n+]2ccccc2)c1O	18µM*	1%	-3%[59 µM]	45µM*	39%	37%
Cc1cc(C)cc(Nc2cc(C)nc3ncnn23)c1	/	-19%	/	/	/	/
Fc1cccc(Cl)c1Cn1c(CN2CCOCC2)nc2ccccc21	/	1%	/	/	/	/
CC(=O)c1c[nH]c(C(=O)Nc2ccc(N3CCCCCC3)cc2)c1	35µM*	2%	-12%[2.33 µM]	35µM*	?	/
COc1cc(CNCc2cccc3ccccc23)cc(OC)c1	50µM*	0.71µM*	50µM*	25µM*	11%	-10%
CN(C)Cc1nc(SCC(=O)Nc2ccc(F)cc2)c2ccccc2n1	/	47%	/	/	/	/
CC(NC(=O)c1ccccc1Cc1ccccc1)c1ccncc1 (stereo unspecified)	/	2%	/	/	/	/
O=C1C(Cl)=C(N2CCOCC2)C(=O)N1c1ccccc1Cl	34%	-7%	-14%[59 µM]	-3%	31%	7%
CCOC(=O)c1ccc(N2CSC3=C(C#N)C(c4ccc(OC)cc4OC)CC(=O)N3C2)cc1 (stereo unspecified)	50µM*	?	13µM*	-30%	34%	20µM*
COc1ccc(C2c3c(oc4ccccc4c3=O)C(=O)N2CCN2CCOCC2)cc1OC (stereo unspecified)	/	3%	/	2%	14%	/
C[C@H]1CCC(=O)N([C@H](COc2ccccc2)Cc2ccccc2)CC1	9%	?	32µM*	4%	76%	-14%
Cc1ccccc1C(=O)Nc1cccc(-c2nc3ccccc3o2)c1	/	-9%	/	/	/	/
SMILES	BAZ2B inh	ALOX12 inh	G9a block	JMJD2A Tudor	HP1b chromo inh	Sfp PPTase inh
Cc1ccc(NC(=O)Nc2cccs2)cc1	?	389%	?	-22%	2%	18µM*
O=[N+]([O-])c1ccc(N=Nc2ccc(O)c3ccccc23)cc1	/	/	/	3.2µM*	7.9µM*	/
O=C(CCc1c[nH]c2ccccc12)N1CCC[C@H](n2c(=O)n(CC3CC3)c3cccnc32)C1	/	-19%	/	/	/	/
CN(Cc1ccco1)c1cc(-c2ccccc2Cl)ncn1	/	-17%	/	/	/	-25%
CN(C)c1ccc(C=Nc2ccc(Nc3ccccc3)cc2)cc1	/	7.9µM*	/	/	/	/
Cc1ccc(-c2csc(N3CCN(c4cc5c(cc4Cl)nc(C(C)N)n5CCCO)CC3)n2)cc1 (stereo unspecified)	-31%	-3%	13%	-36%	35%	-5%
COc1ccc2c3c([nH]c2c1)[C@@H](CO)N(Cc1ccccc1Cl)CC31CN(C(=O)C2CC2)C1	/	16µM*	/	/	/	/
CN1C(=O)C(O)(CC(=O)/C=C/C=C/c2ccccc2)c2ccccc21 (stereo unspecified)	?	-2%	-48%[59 µM]	-10%	12%	?
S=C(Nc1ccccc1Cl)Nc1ccc(Cl)cc1Cl	-3%	?	-7%[59 µM]	-8%	14%	8%
CCc1nc(NC(=O)C[C@H]2NC(=O)c3ccccc3NC2=O)sc1C	/	9%	/	/	/	/
O=C(Nc1ccccc1C(=O)NC1CCCC1)c1cnc2ccccc2n1	/	2%	/	/	/	/
COc1ccc(-c2cc(OC(=O)c3cccc(C)c3)c3c(C)oc(C)c3c(=O)c2)cc1	?	?	7.9µM*	?	26%	/
O=[N+]([O-])c1cc(/C=N/Nc2nc(N3CCCCC3)nc(N3CCCCC3)n2)ccc1O	-37%	-7%	?	-23%	-14%	5%
O=C(O)c1ccccc1-c1ncc(-c2ccccc2)o1	/	9%	/	-7%	10%	/
Cc1ccc(NC(=O)c2cccc(NC(=O)/C=C/c3ccco3)c2)cc1C	-37%	40µM*	?	-33%	-25%	2%
COc1cccc(C2c3c(oc4ccccc4c3=O)C(=O)N2CCCN2CCOCC2)c1 (stereo unspecified)	0%	112%	50µM*	-9%	47%	12%
COCCn1c(SCC(=O)NCCc2ccccc2)nnc1-c1ccco1	-1%	6%	45µM*	-8%	36%	-22%
O=C(Cc1ccccc1)n1nc(-c2ccco2)nc1SCc1ccccc1	-37%	?	27%[12.7 µM]	89µM*	20%	13%
CC(=O)N1CSCC1C(=O)NNS(=O)(=O)c1ccccc1 (stereo unspecified)	5%	?	15%	25µM*	4%	7%
COCc1[nH]c(=S)[nH]c(=O)c1C	-21%	?	?	-23%	36%	79µM*
O=C(CN1CCCC1)Nc1ccc(S(=O)(=O)N2CCCCC2)cc1	3%	-7%	-8%[59 µM]	-3%	28%	6%
CCOc1ccc(SC(C(N)=O)c2ccccc2)cc1 (stereo unspecified)	/	-5%	/	/	/	/
